In the supplement of paper PMC12494721:
Where a name gives a salt, the structure may show the parent alone.

Key:
Details in all cases: incubation time: 27 h, anaerobic, 37 °C;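 for the amine columns active = adjusted P below 0.05 in both replicates with a change the same way and a mean fold change under 0.8 or over 1.25; inactive = the rest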
[1] = tested on: Clostridium sporogenes DSM 1664; assay: growth (OD595) fold change vs plate DMSO controls (fold change (ratio)); higher = more growth
How it was run: (§1)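 Shaken 96-well cultures in mGAM, grown anaerobically for 27 h at 37 °C, were read at 595 nm. OD came from blank-subtracted readings, corrected for background with 20 µM compound solutions in water and scaled by a calibration factor of 5. Growth is the fold change versus the plate's median DMSO control. Values average 2 biological replicates, and any fold change above 1.5 is NA.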

Escherichia coli IAI1 [2] = assay: as above
How it was run: as §1

[3] = tested on: Klebsiella aerogenes DSM 30053; assay: as above
How it was run: as §1

[4] = tested on: Ruminococcus gnavus DSM 108212; assay: as above
How it was run: as §1

[5] = tested on: Klebsiella aerogenes DSM 30053; assay: fold change of Histamine concentration vs plate DMSO controls (fold change (ratio)); higher = more amine produced, active = hit call of the paper (significant change in both replicates, either direction)
How it was run: (§2)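 Each value is the fold change relative to DMSO-only wells on the same plate. Four gut bacterial strains were grown anaerobically in mGAM at 37 °C for 27 h in 80 µL wells, starting at OD 0.1 before a 1:1 dilution, with compounds at 20 µM final (sweeteners 50 µM). Whole cultures were extracted with cold acetonitrile/methanol containing 0.1% formic acid, centrifuged, and amines were quantified by LC–triple-quadrupole MS (dynamic MRM) against external calibration curves with within-batch drift correction. Values are means of 2 biological replicates.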

[6] = tested on: Clostridium sporogenes DSM 1664; assay: fold change of Tryptamine concentration vs plate DMSO controls (fold change (ratio)); higher = more amine produced, active = hit call of the paper (significant change in both replicates, either direction)
How it was run: as §2

[7] = tested on: Ruminococcus gnavus DSM 108212; assay: as above
How it was run: as §2

Escherichia coli IAI1 [8] = assay: fold change of Putrescine concentration vs plate DMSO controls (fold change (ratio)); higher = more amine produced, active = hit call of the paper (significant change in both replicates, either direction)
How it was run: as §2

[9] = tested on: Klebsiella aerogenes DSM 30053; assay: as above
How it was run: as §2

Escherichia coli IAI1 [10] = assay: fold change of Cadaverine concentration vs plate DMSO controls (fold change (ratio)); higher = more amine produced, active = hit call of the paper (significant change in both replicates, either direction)
How it was run: as §2

[11] = tested on: Klebsiella aerogenes DSM 30053; assay: as above
How it was run: as §2

[12] = tested on: Ruminococcus gnavus DSM 108212; assay: fold change of 2-Phenylethylamine concentration vs plate DMSO controls (fold change (ratio)); higher = more amine produced, active = hit call of the paper (significant change in both replicates, either direction)
How it was run: as §2

| SMILES | growth [1] | growth (Escherichia coli IAI1 [2]) | growth [3] | growth [4] | fold change of Histamine concentration [5] | fold change of Tryptamine concentration [6] | fold change of Tryptamine concentration [7] | fold change of Putrescine concentration (Escherichia coli IAI1 [8]) | fold change of Putrescine concentration [9] | fold change of Cadaverine concentration (Escherichia coli IAI1 [10]) | fold change of Cadaverine concentration [11] | fold change of 2-Phenylethylamine concentration [12] |
| --- | --- | --- | --- | --- | --- | --- | --- | --- | --- | --- | --- | --- |
| C[C@@](Cc1ccc(O)c(O)c1)(NN)C(=O)O [Carbidopa] (20 µM) | 0.93 | 0.989 | 1.03 | 0.905 | 0.98 (inactive) | 1.04 (inactive) | 1 (inactive) | 1.05 (inactive) | 1.01 (inactive) | 0.994 (inactive) | 1 (inactive) | 0.963 (inactive) |
| CN1CCC(=C2c3ccccc3CCc3cccnc32)CC1 [Azatadine maleate] (20 µM) | 0.968 | 0.983 | 0.994 | 0.99 | 1.05 (inactive) | 1.14 (inactive) | 1.01 (inactive) | 1.34 (inactive) | 1.01 (inactive) | 0.966 (inactive) | 1 (inactive) | 1.03 (inactive) |
| CN1CC(=O)N2[C@H](c3ccc4c(c3)OCO4)c3[nH]c4ccccc4c3C[C@@H]2C1=O [Tadalafil] (20 µM) | 1 | 1.02 | 0.993 | 0.916 | 1.07 (inactive) | 1.07 (inactive) | 0.925 (inactive) | 0.957 (inactive) | 1.01 (inactive) | 1.03 (inactive) | 0.971 (inactive) | 0.911 (inactive) |
| OCCOCCN1CCN(C2=Nc3ccccc3Sc3ccccc32)CC1 [Quetiapine hemifumarate] (20 µM) | 0.966 | 1.13 | 1.07 | 0.982 | 0.894 (inactive) | 1 (inactive) | 1.01 (inactive) | 1.09 (inactive) | 0.978 (inactive) | 0.892 (inactive) | 1.03 (inactive) | 0.991 (inactive) |
| CO[C@H]1/C=C/O[C@@]2(C)Oc3c(C)c(O)c4c(O)c(c5c(nc6cc(C)ccn65)c4c3C2=O)NC(=O)/C(C)=C\C=C\[C@H](C)[C@H](O)[C@@H](C)[C@@H](O)[C@@H](C)[C@H](OC(C)=O)[C@@H]1C [Rifaximin] (20 µM) | 0.00823 | 0.438 | 0.844 | 0.306 | 1.15 (inactive) | 0.0445 (active) | 0.144 (active) | 0.996 (inactive) | 0.651 (active) | 1.53 (active) | 1.04 (inactive) | 0.149 (active) |
| CN(C)CCN(Cc1ccc(Cl)cc1)c1ccccn1 [Chloropyramine hydrochloride] (20 µM) | 0.894 | 1.03 | 0.92 | 0.771 | 0.98 (inactive) | 1.05 (inactive) | 1.16 (inactive) | 0.817 (inactive) | 0.975 (inactive) | 1.58 (active) | 0.994 (inactive) | 1.27 (inactive) |
| CN(C)c1cc(NC(=O)CNC(C)(C)C)c(O)c2c1C[C@H]1C[C@H]3[C@H](N(C)C)C(=O)C(C(N)=O)=C(O)[C@@]3(O)C(=O)C1=C2O [Tigecycline] (20 µM) | 0.926 | 1.12 | 1.18 | 1.19 | 0.865 (inactive) | 0.964 (inactive) | 1.08 (inactive) | 1.08 (inactive) | 0.991 (inactive) | 0.967 (inactive) | 1.03 (inactive) | 1.13 (inactive) |
| CC[N+]1(CC)CCC(=C(c2ccccc2)c2ccccc2)C1C (stereo not drawn) [Prifinium Bromide] (20 µM) | 1.1 | 1.08 | 1.04 | 0.925 | 0.982 (inactive) | 1.02 (inactive) | 0.907 (inactive) | 1.07 (inactive) | 1 (inactive) | 0.989 (inactive) | 1.01 (inactive) | 0.85 (inactive) |
| CC(C)Cc1ccc(C(C)C(=O)OCc2ccccn2)cc1 (stereo not drawn) [Ibuprofen Piconol] (20 µM) | 0.967 | 1 | 0.98 | 1.13 | 1.01 (inactive) | 1.01 (inactive) | 1.1 (inactive) | 1 (inactive) | 1.01 (inactive) | 0.983 (inactive) | 0.996 (inactive) | 1.15 (inactive) |
| CCOC(=O)c1ccc(OC(=O)CCCCCNC(=N)N)cc1 [Gabexate mesilate] (20 µM) | 1.07 | 1 | 0.974 | 1.02 | 0.978 (inactive) | 0.953 (inactive) | 0.865 (inactive) | 1.01 (inactive) | 1.07 (inactive) | 0.998 (inactive) | 1.04 (inactive) | 0.776 (inactive) |
| NS(=O)(=O)c1cc2c(cc1Cl)N=C(CSCc1ccccc1)NS2(=O)=O [Benzthiazide] (20 µM) | 1.1 | 0.998 | 1.02 | 1.08 | 0.978 (inactive) | 0.983 (inactive) | 0.961 (inactive) | 0.975 (inactive) | 0.993 (inactive) | 1.02 (inactive) | 0.993 (inactive) | 0.939 (inactive) |
| C[C@]12CCC(=O)C=C1C=C[C@@H]1[C@@H]2CC[C@@]2(C)[C@H]1CC[C@@]21CCC(=O)O1 [Canrenone] (20 µM) | 1.01 | 1.03 | 1.01 | 1.03 | 0.908 (inactive) | 1 (inactive) | 1.12 (inactive) | 0.86 (inactive) | 0.967 (inactive) | 0.878 (inactive) | 1.02 (inactive) | 1.14 (inactive) |
| CCc1cc(Cl)c(OC)c(C(=O)NC[C@@H]2CCCN2CC)c1O [(S,-) Eticlopride hydrochloride] (20 µM) | 0.973 | 0.985 | 1.02 | 0.979 | 1.04 (inactive) | 0.99 (inactive) | 0.88 (inactive) | 0.975 (inactive) | 1.02 (inactive) | 1.01 (inactive) | 0.985 (inactive) | 0.939 (inactive) |
| COC(=O)N/N=C/c1c[n+]([O-])c2ccccc2[n+]1[O-] [Carbadox] (20 µM) | 0.00259 | 0.0346 | 0.0738 | 0.0392 | 0.0834 (active) | 0.00903 (active) | 0.0355 (active) | 0.388 (active) | 0.377 (active) | 0.187 (active) | 0.983 (inactive) | 0.0387 (active) |
| CCOC(N)=O [Urethane] (20 µM) | 0.952 | 1.05 | 1.04 | 1.08 | 1.03 (inactive) | 0.944 (inactive) | 0.961 (inactive) | 1.02 (inactive) | 1.05 (inactive) | 1.03 (inactive) | 1.03 (inactive) | 0.926 (inactive) |
| Cc1cccc(N(C)C(=S)Oc2ccc3ccccc3c2)c1 [Tolnaftate] (20 µM) | 1.02 | 0.997 | 0.984 | 0.839 | 0.984 (inactive) | 1.04 (inactive) | 1.06 (inactive) | 1.04 (inactive) | 1.01 (inactive) | 1 (inactive) | 1 (inactive) | 1.04 (inactive) |
| Cc1c(OCC(F)(F)F)ccnc1C[S+]([O-])c1nc2ccccc2[nH]1 (stereo not drawn) [Lansoprazole] (20 µM) | 1 | 1.06 | 1.01 | 1.02 | 1.03 (inactive) | 1.02 (inactive) | 0.974 (inactive) | 1.03 (inactive) | 1.01 (inactive) | 1.03 (inactive) | 1.01 (inactive) | 0.971 (inactive) |
| O=C(O)CNC(=O)c1ccccc1 [Hippuric acid] (20 µM) | 1.12 | 1.02 | 1.02 | 1.05 | 1.03 (inactive) | 1.05 (inactive) | 1.08 (inactive) | 0.979 (inactive) | 0.997 (inactive) | 0.94 (inactive) | 1.01 (inactive) | 1.09 (inactive) |
| COC1=C(OC)C(=O)C(CCCCCCCCCCO)=C(C)C1=O [Idebenone] (20 µM) | 1.18 | 1 | 1.01 | 0.839 | 1.06 (inactive) | 1.02 (inactive) | 1.06 (inactive) | 0.947 (inactive) | 1.01 (inactive) | 1.05 (inactive) | 1.08 (inactive) | 1.17 (inactive) |
| Cc1c(C)c2c(c(C)c1O)CCC(C)(C(=O)O)O2 (stereo not drawn) [Trolox] (20 µM) | 0.897 | 0.987 | 0.962 | 0.896 | 1.13 (inactive) | 0.995 (inactive) | 1.02 (inactive) | 0.926 (inactive) | 1.04 (inactive) | 0.986 (inactive) | 0.984 (inactive) | 1.03 (inactive) |
| O=C(O[C@@H]1C[C@@H]2C[C@H]3C[C@H](C1)N2CC3=O)c1c[nH]c2ccccc12 [Dolasetron mesilate] (20 µM) | 0.968 | 0.994 | 0.986 | 1.07 | 0.981 (inactive) | 1 (inactive) | 1.02 (inactive) | 0.942 (inactive) | 0.991 (inactive) | 0.979 (inactive) | 0.989 (inactive) | 1.04 (inactive) |
| CO/N=C(\C(=O)N[C@@H]1C(=O)N2C(C(=O)OCOC(=O)C(C)(C)C)=C(/C=C\c3scnc3C)CS[C@H]12)c1csc(N)n1 [Cefditoren Pivoxil] (20 µM) | 0.809 | 1.11 | 1.03 | 0.996 | 0.988 (inactive) | 0.951 (inactive) | 1 (inactive) | 0.864 (inactive) | 1.12 (inactive) | 1.18 (inactive) | 1.05 (inactive) | 1.01 (inactive) |
| O=C1OC(CN2CCOCC2)CN1/N=C/c1ccc([N+](=O)[O-])o1 (stereo not drawn) [Furaltadone hydrochloride] (20 µM) | 0.861 | 1.04 | 0.945 | 0.987 | 0.938 (inactive) | 0.89 (inactive) | 0.852 (inactive) | 0.777 (inactive) | 0.939 (inactive) | 1.7 (active) | 1.01 (inactive) | 0.929 (inactive) |
| C[C@@H]1[C@H](O)[C@@H](C)/C=C/C=C/C=C/C=C/C=C/C=C/C=C/[C@H](O[C@@H]2O[C@H](C)[C@@H](O)[C@H](N)[C@@H]2O)C[C@@H]2O[C@](O)(C[C@@H](O)C[C@@H](O)[C@H](O)CC[C@@H](O)C[C@@H](O)CC(=O)O[C@H]1C)C[C@H](O)[C@H]2C(=O)O [Amphotericin B] (20 µM) | 0.881 | 1.01 | 0.982 | 0.469 | 1.01 (inactive) | 0.985 (inactive) | 1.09 (inactive) | 1.23 (inactive) | 0.957 (inactive) | 1.09 (inactive) | 1.14 (inactive) | 1.25 (inactive) |
